Values joined by “and” are separate entries in the source; they are usually repeats but may differ in a detail not shown here. Identical values can stand only once. Records with an inconclusive call do not appear. Where a call stands in place of a potency, no number is given. A number with no mark means an inactive call. Active and inactive are the calls of the source. Calls follow the shape of the dose curve; as a rule, active = well fitted curve in the direction sought with a large enough effect; inconclusive = small, poorly fitted or top-dose-only effect, or another doubt; inactive = no such curve, though single readings can be large; an effect the other way counts as inactive or inconclusive.
Tested on: not listed separately
Experiment: qHTS of pediatric cancer cell lines to identify multiple opportunities for drug repurposing: Confirmatory screen for Rh18 cells (AID 1347125); also: nearly all actives have a fitted effect of over 55% in size
Details: Rh18 rhabdomyosarcoma cells, viability; series mostly up to 45.9 µM
Outline: (§1)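 Cells (500-1,000/well) rested 5 h, then received compounds for 48 h; metabolically active cells were measured by CellTiter-Glo luminescence. Final concentrations spanned up to 46 µM (MIPE, 11-point) or 0.59 nM-46 µM (NPC, 8-point) in primary screens, 11-point in follow-ups.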

Compound	outcome	activity change, negative = cytotoxic
CCN(CC)CCNC(=O)c1cc(Cl)c(N)cc1OC	inactive	–
Cc1ccc2nc(N)[nH]c(=O)c2c1Sc1ccncc1	inactive	–
O=c1cc[nH]c(=S)[nH]1	inactive	–
C[C@@H]1C[C@H]2[C@@H]3C[C@H](F)C4=CC(=O)C=C[C@]4(C)[C@@]3(F)[C@@H](O)C[C@]2(C)[C@@]1(O)C(=O)CO	inactive	–
O=C1N=C(O)CN1/N=C/c1ccc(-c2ccc([N+](=O)[O-])cc2)o1	inactive	–
C[C@](N)(Cc1ccc(O)cc1)C(=O)O	–	0.623% [at 5.01 µM]

Tested on: not listed separately
Experiment: qHTS of pediatric cancer cell lines to identify multiple opportunities for drug repurposing: Confirmatory screen for Rh30 cells (AID 1347126); also: nearly all actives have a fitted effect of over 55% in size
Details: Rh30 rhabdomyosarcoma cell viability; series mostly up to 45.9 µM
Outline: as §1

Compound	outcome	activity change, negative = cytotoxic
CCN(CC)CCNC(=O)c1cc(Cl)c(N)cc1OC	inactive	–
Cc1ccc2nc(N)[nH]c(=O)c2c1Sc1ccncc1	inactive	–
O=c1cc[nH]c(=S)[nH]1	inactive	–
O=C1N=C(O)CN1/N=C/c1ccc(-c2ccc([N+](=O)[O-])cc2)o1	inactive	–
C[C@](N)(Cc1ccc(O)cc1)C(=O)O	–	0% [at 5.01 µM]

Tested on: not listed separately
Experiment: qHTS of pediatric cancer cell lines to identify multiple opportunities for drug repurposing: Confirmatory screen for Saos-2 cells (AID 1347127); also: nearly all actives have a fitted effect of over 60% in size
Details: Saos-2 osteosarcoma cell viability; series mostly up to 45.9 µM
Outline: as §1

Compound	outcome	activity change, negative = cytotoxic
CCN(CC)CCNC(=O)c1cc(Cl)c(N)cc1OC	inactive	–
O=c1cc[nH]c(=S)[nH]1	inactive	–
O=C(O)CN1C(=O)c2cccc3cccc(c23)C1=O	inactive	–
O=C1N=C(O)CN1/N=C/c1ccc(-c2ccc([N+](=O)[O-])cc2)o1	inactive	–
C[C@](N)(Cc1ccc(O)cc1)C(=O)O	–	17.6% [at 5.01 µM]

Tested on: not listed separately
Experiment: qHTS of pediatric cancer cell lines to identify multiple opportunities for drug repurposing: Confirmatory screen for OHS-50 cells (AID 1347128);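 also: compound exposure lasted 48 h at 37 degrees C; nearly all actives have a fitted effect of over 55% in size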
Details: OHS-50 osteosarcoma cells viability; series mostly up to 45.9 µM
Outline: as §1

Compound	outcome
CCN(CC)CCNC(=O)c1cc(Cl)c(N)cc1OC	inactive
C[C@@H]1C[C@H]2[C@@H]3C[C@H](F)C4=CC(=O)C=C[C@]4(C)[C@@]3(F)[C@@H](O)C[C@]2(C)[C@@]1(O)C(=O)CO	inactive
O=C1N=C(O)CN1/N=C/c1ccc(-c2ccc([N+](=O)[O-])cc2)o1	inactive

Tested on: not listed separately
Experiment: qHTS of pediatric cancer cell lines to identify multiple opportunities for drug repurposing: Confirmatory screen for SK-N-SH cells (AID 1347129);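 also: cells exposed to compound for 48 h before viability read; nearly all actives have a fitted effect of over 60% in size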
Details: SK-N-SH neuroblastoma cell viability; series mostly up to 46.1 µM
Outline: as §1

Compound	outcome	activity change, negative = cytotoxic
CCN(CC)CCNC(=O)c1cc(Cl)c(N)cc1OC	inactive	–
O=c1cc[nH]c(=S)[nH]1	inactive	–
C[C@@H]1C[C@H]2[C@@H]3C[C@H](F)C4=CC(=O)C=C[C@]4(C)[C@@]3(F)[C@@H](O)C[C@]2(C)[C@@]1(O)C(=O)CO	inactive	–
O=C(O)CN1C(=O)c2cccc3cccc(c23)C1=O	inactive	–
O=C1N=C(O)CN1/N=C/c1ccc(-c2ccc([N+](=O)[O-])cc2)o1	inactive	–
C[C@](N)(Cc1ccc(O)cc1)C(=O)O	–	11.7% [at 5.03 µM]

Target: N-terminal Xaa-Pro-Lys N-methyltransferase 1 (Homo sapiens) (UniProt Q9BV86)
Experiment: qHTS Assay for Inhibitors of N-terminal methyltransferase 1 (NTMT1): LOPAC validation of the NTMT1 SAHH-coupled ThioGlo3 Assay (AID 1347143);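 also: SAH from peptide methylation measured as thiol fluorescence via SAHH coupling and ThioGlo3; nearly all actives have a fitted effect of over 70% in size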; also: potency is read from the fitted curve at half-maximal effect
Details: recombinant NTMT1, SAHH-coupled ThioGlo3 fluorescence; series mostly up to 114 µM
Outline: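 Inhibition of NTMT1 methylation of peptide SPKRIA is followed by converting SAH with SAHH and labelling the released thiol with ThioGlo3. Plates are read at 340/450nm before and 30 min after reagent addition, both at room temperature.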

Chain of N-terminal Xaa-Pro-Lys N-methyltransferase 1 (Homo sapiens) (Q9BV86 whole entry, looked up): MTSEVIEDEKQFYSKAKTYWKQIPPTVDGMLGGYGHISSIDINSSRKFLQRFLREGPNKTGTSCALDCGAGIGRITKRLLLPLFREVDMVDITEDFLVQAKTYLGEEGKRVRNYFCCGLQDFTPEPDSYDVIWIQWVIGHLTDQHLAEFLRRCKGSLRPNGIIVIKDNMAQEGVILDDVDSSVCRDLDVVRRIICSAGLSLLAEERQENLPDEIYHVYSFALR

Compound	Potency
CCCCN(CCCC)CC(O)c1cc(Cl)cc2c1-c1ccc(Cl)cc1/C2=C/c1ccc(Cl)cc1 (configuration not stated)	inactive
NC(=O)c1ncn([C@@H]2O[C@H](CO)[C@@H](O)[C@H]2O)n1	inactive
CCCn1cnc2c1c(=O)n(CCCCC(C)=O)c(=O)n2C	inactive
CCN(CC)CCNC(=O)c1cc(Cl)c(N)cc1OC	inactive
C[C@H]1O[C@@H](n2cc(F)c(=O)[nH]c2=O)[C@H](O)[C@@H]1O	inactive
Cc1c(O)cccc1C(=O)N[C@@H](CSc1ccccc1)[C@H](O)CN1C[C@H]2CCCC[C@H]2C[C@H]1C(=O)NC(C)(C)C	inactive
CCCCc1ncc(/C=C(\Cc2cccs2)C(=O)O)n1Cc1ccc(C(=O)O)cc1	inactive
OCc1cc(C(O)CNCCCCCCOCCCCc2ccccc2)ccc1O (configuration not stated)	56.2 µM (active)
CN(C)CCC=C1c2ccccc2CCc2ccccc21	inactive
N=c1c[n+](N2CCOCC2)[n-]o1	44.7 µM (active) and 50.1 µM (active)
O=C1NC(=O)[C@@]2(CCOc3ccc(F)cc32)N1	inactive
COc1ccc(Cl)cc1C(=O)NCCc1ccc(S(=O)(=O)NC(=O)NC2CCCCC2)cc1	inactive
CNCCC(Oc1ccc(C(F)(F)F)cc1)c1ccccc1 (configuration not stated)	inactive
CSc1ccc2c(c1)N(CCC1CCCCN1C)c1ccccc1S2 (configuration not stated)	44.7 µM (active)
CCN(CC)CCOC(=O)C1(C2CCCCC2)CCCCC1	inactive
CC(=O)OCC(=O)[C@@]1(O)CC[C@H]2[C@@H]3CCC4=CC(=O)CC[C@]4(C)[C@H]3C(=O)C[C@@]21C	inactive
COCCOC(=O)C1=C(C)NC(C)=C(C(=O)OC/C=C/c2ccccc2)C1c1cccc([N+](=O)[O-])c1 (configuration not stated)	inactive
C=Cc1c(C)c2cc3[nH]c(cc4nc(cc5nc(cc1[nH]2)C(C)=C5CCC(=O)O)C(CCC(=O)O)=C4C)c(C)c3C=C	39.8 µM (active)
CC(CN(C)C)CN1c2ccccc2CCc2ccccc21 (configuration not stated)	inactive
CCN(CC)CCCC(C)Nc1c2ccc(Cl)cc2nc2ccc(OC)cc12 (configuration not stated)	39.8 µM (active)
COC(=O)C1=C(C)NC(C)=C(C(=O)OC)C1c1ccccc1[N+](=O)[O-]	12.6 µM (active)
NC1[C@H]2CN(c3nc4c(cc3F)c(=O)c(C(=O)O)cn4-c3ccc(F)cc3F)C[C@@H]12 (some centres not stated)	50.1 µM (active)
CN(C)CC[C@@H](c1ccc(Cl)cc1)c1ccccn1	inactive
CC[N+](CC)(CC)CCOc1ccc(/C=C/c2ccccc2)cc1	39.8 µM (active)
CCN(CC)C(C)CN1c2ccccc2Sc2ccccc21 (configuration not stated)	25.1 µM (active)
C[C@](N)(Cc1ccc(O)cc1)C(=O)O	inactive
CC(C(O)c1ccc(O)cc1)N1CCC(Cc2ccccc2)CC1 (configuration not stated)	inactive

— PubChem BioAssay (NCATS)
